Assay outcomes (PubChem BioAssay)
The list is not random: actives were taken first. Their share in the collection is about 2.3%.
Mcl1-Noxa inh – Mcl-1/Noxa interaction inhibition; Q07820; TR-FRET Mcl-1/Noxa peptide binding, 2 h; inhibition, % at 21.7 µM; actives 1.5% (n = 220,000);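 active means compounds that cut the protein-peptide binding signal by more than 50% relative to plate controls in a single-dose test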;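 further: His-tagged Mcl-1 with rhodamine Noxa BH3 peptide and terbium anti-His antibody; 0% = Mcl-1 plus Noxa peptide wells and 100% = peptide-only wells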
Target sequence (Q07820 whole entry, looked up): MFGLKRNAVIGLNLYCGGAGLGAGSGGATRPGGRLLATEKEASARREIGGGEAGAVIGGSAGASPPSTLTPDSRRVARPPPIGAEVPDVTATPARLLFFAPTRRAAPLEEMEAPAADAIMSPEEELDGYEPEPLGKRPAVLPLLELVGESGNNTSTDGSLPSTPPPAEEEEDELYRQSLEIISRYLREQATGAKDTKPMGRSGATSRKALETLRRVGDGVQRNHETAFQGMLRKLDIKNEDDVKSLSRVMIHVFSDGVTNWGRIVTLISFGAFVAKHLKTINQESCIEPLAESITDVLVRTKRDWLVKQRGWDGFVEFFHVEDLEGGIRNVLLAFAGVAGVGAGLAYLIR
MCL1 BIM primary – inhibitors of human MCL1 binding to BIM-BH3 peptide | Q07820 | GST-MCL1 / FITC-Bim-BH3 fluorescence polarization | inhibition, % at 10.9 µM | actives 0.68% (n = 320,000) | AID 2057;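 active means inhibition above the mean inhibition of all tested compounds plus 3 SD, set per campaign, cut at about 40% in these data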;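 further: 0% = DMSO wells and 100% = unlabeled Bim-BH3 peptide control; higher means more loss of mP so more displacement of Bim peptide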
Mcl1-Bid inh – Mcl-1/Bid interaction inhibition | TR-FRET Mcl-1/Bid-Dy647 peptide binding, 1536-well | inhibition, % at 21.7 µM | actives 0.97% (n = 220,000) | AID 1021;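 active means compounds that cut the binding signal by more than half at the single screening dose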;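 further: His-tagged Mcl-1 with europium anti-His antibody binding Bid BH3 peptide; 0% = Mcl-1 plus peptide wells and 100% = peptide-only wells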
GLD-1 RNA inh – GLD-1-TGE RNA interaction inhibition (C. elegans); purified GLD-1 + fluorescein TGE RNA, fluorescence polarization; actives 0.44% (n = 320,000); Q17339; inhibition, % at 5.96 µM;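 active means percent inhibition above a per-plate cutoff, the plate mean of test compounds plus 3 SD, cut at about 30% in these data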;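 further: 0% = DMSO wells with GLD-1 and probe and 100% = wells lacking GLD-1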
Mcl-1 Bim block – human Bim-Mcl-1 interaction inhibition. actives 0.1% (n = 190,000). Q07820. Bead-based flow cytometry, Bim peptide-Mcl-1 binding. inhibition, % at 10 µM; in the data active means inhibition above about 40%;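 further: 0% = no compound tracer wells and 100% = peptide blocker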
Bcl-xL primary – Bcl-xL (human) inhibition; inhibition, % at 10.9 µM; actives 0.7% (n = 320,000); GST-Bcl-xL / FITC-Bim BH3 peptide fluorescence polarization; AID 2129; Q07817;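 active means inhibition above the mean of all tested compounds plus 3 SD, cutoff set per campaign, cut at about 30% in these data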;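 further: 0% = DMSO wells and 100% = unlabeled Bim-BH3 peptide competitor; inhibitors lower millipolarization by displacing the labeled peptide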
Target sequence (Q07817 whole entry, looked up): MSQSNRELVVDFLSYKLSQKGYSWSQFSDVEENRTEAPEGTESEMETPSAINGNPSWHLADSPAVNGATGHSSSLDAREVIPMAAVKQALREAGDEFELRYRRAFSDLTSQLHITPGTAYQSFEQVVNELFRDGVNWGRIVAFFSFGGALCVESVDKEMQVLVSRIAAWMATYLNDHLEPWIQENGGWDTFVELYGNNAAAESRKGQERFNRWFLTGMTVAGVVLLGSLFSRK
Numbers without * were called inactive; x = no result given; ! = not active in a repeat.

SMILES | Mcl1-Noxa inh | MCL1 BIM primary | Mcl1-Bid inh | GLD-1 RNA inh | Mcl-1 Bim block | Bcl-xL primary
COc1ccc(-c2c(C#N)c(N)nc3sc(C(=O)c4ccc(C)cc4)c(N)c23)cc1 | -0.8 | -6.2 | -23.7 | -3.4 | -3.0 | -3.9
CCCCn1c(N)c(N(CCOC)C(=O)CSc2nnc(-c3ccc(F)cc3)n2N)c(=O)[nH]c1=O | x | -6.2 | x | 3.9 | x | -9.8
CCOC(=O)CN(C(=O)CSc1nnc(CNc2ccc(F)cc2)n1C)c1ccccc1 | 13.5 | -9.3 | -28.2 | 44.8* | 2.0 | -2.1
Cc1nc2c(-c3ccc(Cl)cc3)cnn2c2c1CCC2 | 14.4 | -10.7 | 85.2* | 5.3 | 0.0 | 1.1
O=C(NC1CCCCC1)c1sc(=S)n2c1[nH]c(=O)c1ccccc12 | 75.7* | 18.2 | 30.3 | 10.3 | -1.0 | 14.2
S=c1[nH]nc(-c2cc(-c3ccccc3)n[nH]2)n1/N=C/C(Br)=C/c1ccccc1 | 75.8* | -11.1 | -93.0 | 8.0 | x | -17.3
COc1ccc(CC(=O)n2[nH]c(=O)ccc2=O)cc1OC | 75.2* | 15.8 | -6.6 | 5.7 | x | 7.5
Cc1c(C)[n+](=O)c(-c2ccc(Br)cc2)c(C)n1[O-] | 4.1 | 5.3 | -10.7 | 3.6 | x | 3.7
CC(CCC(=O)Nc1nncs1)C(=O)O (centres undefined) | 32.9 | -2.6 | 86.5* | -2.0 | 0.0 | -0.5
N[C@@H](Cc1cc(I)c(Oc2ccc(O)c(I)c2)c(I)c1)C(=O)O | 105.2*! | 16.8 | 66.2*! | -0.5 | 0.0 | 3.4
CCc1ccc(NS(=O)(=O)c2ccc3[nH]cc(C(=O)NCC4CCCO4)c(=O)c3c2)cc1 (centres undefined) | 16.2 | 4.2 | 54.3* | -5.0 | -4.0 | 4.2
CCn1c(O)c(C2=c3ccccc3=NC2=O)c2cc(Br)ccc21 | 22.1 | -0.7 | 1.4 | -9.1 | 0.0 | 1.8
Cc1ccc(C(=O)OCC(=O)Nc2ccc(N(C)C)cc2)cc1NC(=O)c1ccco1 | 79.2* | -5.6 | -50.2 | -2.8 | 0.0 | 5.2
CC(=O)NC(CC(=O)OCC(=O)N1CCc2ccccc21)c1ccccc1 (centres undefined) | x | -7.3 | x | 4.3 | x | -0.8
CC(=O)Nc1ccc(NC(=O)C(C)OC(=O)CNS(=O)(=O)c2ccc(Br)cc2Cl)cc1 (centres undefined) | x | -1.6 | x | 5.0 | x | 4.2
CCCCC(CC)CNC(=O)C(=O)c1ccccc1NC(C)=O (centres undefined) | 4.8 | 3.3 | -7.5 | -0.9 | -5.0 | -2.3
Cc1ccc(OCCCC(=O)Nc2ccccc2C(F)(F)F)cc1 | 73.6* | 6.2 | -9.7 | 7.6 | -4.0 | 5.1
N#CC1=C(N)N(c2ccccc2)C(c2ccccc2)C1(C#N)C#N (centres undefined) | x | 4.0 | x | 4.0 | 2.0 | 1.7
CCOc1c(O)ccc(/C=C2\SC(=S)NC2=O)c1[N+](=O)[O-] | 71.7* | 12.4 | -46.9 | -12.8 | 0.0 | 7.1
COc1cc2c(cc1OC)-c1cc(NCc3ccccn3)nc(=O)n1CC2 | 38.1 | 4.7 | 98.1* | 2.2 | 10.0 | 12.4
Cc1cc(O)ccc1Nc1nc2ccccc2nc1Nc1ccc(O)cc1C | 67.5* | -9.3 | 9.0 | 12.7 | 0.0 | -1.6
O=C(COC(=O)C1CC(=O)N(c2ccc3c(c2)OCCO3)C1)NC1CCCc2ccccc21 (centres undefined) | 7.1 | 4.5 | -34.6 | 7.0 | -1.0 | 2.0
N#Cc1c(-c2ccc(F)cc2)ccnc1N1CCOCC1 | 6.5 | 10.0 | -14.7 | 0.8 | 0.0 | 10.9
CCN(CC(=O)Nc1c(C(=O)OC)[nH]c2ccc(Cl)cc12)c1ccc2c(c1)OCO2 | 43.1 | 49.0* | 59.1* | 0.5 | 6.0 | 49.2*
CCc1ccc(NC(=O)c2noc3c2CCC3)cc1 | 40.7 | 25.6 | 6.5 | 5.8 | -1.0 | 11.7
SMILES | Mcl1-Noxa inh | MCL1 BIM primary | Mcl1-Bid inh | GLD-1 RNA inh | Mcl-1 Bim block | Bcl-xL primary
CCC(C)(C)n1nnnc1C(c1ccc(O)c(OC)c1)N1CCN(c2nc3ccccc3s2)CC1 (centres undefined) | 67.5* | 8.1 | 12.7 | -0.5 | -2.0 | 9.6
C#CCOCCOCCOCCNc1nc(N2CCN(C(=O)[C@H]([C@@H](C)CC)n3cc([C@@H](N)CO)nn3)CC2)nc(N2CCN(C(=O)[C@H](CCCCN)n3cc([C@@H](N)CC(C)C)nn3)CC2)n1 | 23.9 | 0.8 | 20.0 | 6.9 | -2.0 | 5.2
COC(=O)c1ccc(C2Nc3ccc(/C(C)=N/NC(=O)C(OC)c4ccccc4)cc3C3C=CCC32)cc1 (centres undefined) | x | 61.3* | x | 10.0 | 13.0 | 33.9*
Cc1c(Br)c([N+](=O)[O-])nn1C(C)C(=O)NCC1CCCO1 (centres undefined) | 12.5 | -3.5 | -12.4 | 2.5 | 3.0 | 8.4
Cc1ccc2[nH]c(C)c(/C=N/Nc3nc4ccccc4s3)c2c1 | 18.0 | -2.9 | -68.7 | 4.4 | 0.0 | -3.5
COc1nc(C)nc(NC(=O)NS(=O)(=O)c2ccc(C)cc2)n1 | 65.2* | -3.6 | -12.3 | 5.9 | -5.0 | 5.1
O=C(O)c1cccc(N/N=C/C2=C(Cl)c3cc(Cl)ccc3SC2)c1 | 103.5* | x | 88.6* | x | 4.0 | x
COc1cc(/C=N/NC(=O)CCOc2ccccc2C)cc(Br)c1O | 66.8* | 11.9 | -29.6 | -7.1 | -1.0 | 1.0
CCC(CCC(=O)Nc1nncs1)C(=O)O (centres undefined) | -5.1 | x | 0.4 | x | 9.0 | x
CC1(C)CC(CC(=O)O)(c2ccccc2)CCO1 (centres undefined) | -19.1 | 5.5 | 66.1* | 9.8 | 0.0 | 4.5
Cc1ccc(S(=O)(=O)NC(=O)Nc2cccc(C)n2)cc1 | -9.1 | -7.9 | -6.2 | 4.3 | x | -5.0
COc1cc(C(=O)NCC2CCCN2S(=O)(=O)c2cccs2)cc(OC)c1OC (centres undefined) | x | 6.4 | x | -7.1 | x | 2.6
CCN(CC)S(=O)(=O)c1ccc(N2CCOCC2)c(NS(=O)(=O)c2ccc(C)c(C)c2)c1 | -17.2 | 9.9 | -20.7 | 2.4 | -7.0 | 7.3
O=C(OCCN1C(=O)c2ccccc2C1=O)c1cc(S(=O)(=O)N2CCOCC2)ccc1Cl | -2.8 | 3.1 | -5.7 | 5.7 | -5.0 | 1.7
CC1=Nc2ccccc2/C1=C\c1nc(-c2ccccc2)oc1O | 10.7 | -18.8 | -23.3 | -61.1 | 0.0 | -1.6
SC(COCc1ccccc1)CN1CCN(Cc2ccc3c(c2)OCO3)CC1 (centres undefined) | -5.0 | 7.1 | -55.0 | 0.7 | -1.0 | 10.0
S=C(Nc1ccc2nc(-c3ccccn3)c(-c3ccccn3)nc2c1)N1CCCCC1 | 9.2 | x | -30.9 | x | 0.0 | x
CC(=O)Nc1ccc(NC(=O)CSc2nnc(C3CC3)n2C)cc1 | 13.8 | 2.3 | 3.3 | -3.3 | 4.0 | 5.8
CC(C)c1[nH]nc2c1C(c1cccnc1)C(C#N)=C(N)O2 (centres undefined) | 3.1 | 0.1 | 92.3* | 6.5 | -2.0 | 1.7
Cc1nn(CCc2nn[nH]n2)c2nc(-c3ccc(C4CCCCC4)cc3)cc(C(F)(F)F)c12 | -44.5 | 6.3 | 58.6* | 0.8 | 0.0 | 1.9
C=CCN1C(=O)c2cccc3c(N4CCCCC4)ccc(c23)C1=O | -4.8 | -12.0 | -15.0 | 151.2* | 0.0 | 0.9
Cc1ccc(O)c(N=CC2=C(O)c3ccccc3C2=O)c1 | 63.4* | 43.2* | -39.4 | 13.8 | -1.0 | 38.1*
Cc1nnc2ccc(-c3ccc(NC(=O)Cc4cccs4)cc3)nn12 | 67.6* | 15.6 | -62.2 | 0.8 | x | 7.0
